The record followed here is PubChem BioAssay (NCATS).

Molecules are shown by their SMILES. The source made the active and inactive calls. The rule behind the calls is not given here. Some results are limits rather than exact numbers.
Potency is the fitted concentration of half-maximal effect.

The test has as its system HIV-1 nucleocapsid protein NCp7 (binding to TG oligonucleotide). In words: HIV Nucleocapsid (AID 346).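 Note: potency is for inhibitors that block NC binding and lower polarization.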 To be noted: HIV-1 NC / fluorescein-TGTGTGTG probe, fluorescence polarization. The procedure, abridged:
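Fluorescence polarization binding of 100 nM HIV-1 NC to 10 nM fluorescein-labelled TG4xF oligonucleotide. Buffer was Hepes pH 7.5 with 250mM NaCl, 1uM ZnCl2, TCEP and 2-mercaptoethanol. Compounds were incubated 1 hr at room temperature before the read.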
(In general: Polarisation of emitted light reports the rotation of a fluorescent probe.)
For `O=C(Nc1ccccc1)N1CC2(CCN(C(=O)c3cnccn3)CC2)C1`, the Potency was > 20 µM (inactive).
The same measure for `Cn1c(=O)c(-c2ccc(Cl)cc2)nc2cnc(N3CCNCC3)nc21`: > 20 µM (inactive); for `COc1ccc(-n2c(=O)cnc3cnc(Nc4ccccc4)nc32)cc1`: > 4 µM (inactive); for `O=C(Nc1ccccc1)N1CC[C@@]2(CCCN(C(=O)c3ccco3)C2)C1`: > 20 µM (inactive).
With `COCCn1c(=O)c(-c2ccc(OC)cc2)nc2cnc(Oc3cccc(Cl)c3)nc21` the figure was > 20 µM (inactive); with `COCCNc1ncnc2ccc(-c3ccccc3OC)cc12`, > 20 µM (inactive); with `Cc1noc(C)c1-c1nccc(NCc2cccnc2)n1`, > 20 µM (inactive).
With `Cc1noc(C)c1C(=O)N1CCC2(CCCN(Cc3ccc(C#N)cc3)C2)CC1` the figure was > 20 µM (inactive).
Take `O=C(c1cccc(F)c1)N1CCC2(CCCN(Cc3ccncc3)C2)CC1`: the Potency is > 20 µM (inactive).
The same measure for `CC(C)CN1CCC2(CC1)CCN(C(=O)c1cc(C(F)(F)F)cc(C(F)(F)F)c1)CC2`: > 20 µM (inactive).
With `O=C(c1ccco1)N1CCC2(CC1)CCN(c1ccncc1)CC2`, the Potency was > 20 µM (inactive).
The same measure for `O=C(Nc1ccccc1)N1CC[C@@]2(CCCN(C(=O)c3ccncc3)C2)C1`: > 20 µM (inactive); for `CS(=O)(=O)N1CCC2(CC1)CN(Cc1cc(C(F)(F)F)cc(C(F)(F)F)c1)C2`: > 20 µM (inactive).
Turning to `Cn1cc(-c2nc3cnc(Oc4cccc(Cl)c4)nc3n(C3CC3)c2=O)c2ccccc21`, the Potency is > 20 µM (inactive).
The same measure for `CN(C)C(=O)c1ccc(-c2cncnc2NCCc2cnc[nH]2)cc1`: > 20 µM (inactive); for `CN(C)c1nc(-c2cccc(C#N)c2)nc2ccccc12`: > 20 µM (inactive); for `COc1cccc(Cn2c(=O)c(CCc3ccccc3)nc3cncnc32)c1`: > 20 µM (inactive).
`COc1ncc2nc(-c3cccs3)c(=O)n(CCC#N)c2n1`: the Potency is > 20 µM (inactive).
As to `CN(C)c1ncc2nc(CCc3ccccc3)c(=O)n(CCc3ccccc3)c2n1`, the Potency was > 20 µM (inactive).
For the compound `c1ccc(-c2cccc(N3CC4(CCNCC4)C3)c2)cc1`, the Potency was > 20 µM (inactive).
With `CC(=O)NCCNc1ncncc1-c1ccccc1C` the figure was > 20 µM (inactive); with `CN(Cc1ccco1)c1cc(-c2ccc3c(c2)OCO3)ncn1`, > 20 µM (inactive).
With `CN(Cc1ccco1)c1ncncc1-c1ccc2c(c1)OCO2` the figure was > 20 µM (inactive).
Regarding `COc1ccc(CNc2ccnc(-c3ccccc3Cl)n2)c(OC)c1`, the Potency is > 20 µM (inactive).
With `N#Cc1ccc(CN2CC3(CCN(C(=O)c4ccncc4)CC3)C2)cc1` the figure was > 20 µM (inactive).
With `COc1cccc(-c2cncnc2NCCc2c[nH]c3ccc(OC)cc23)c1` the figure was > 20 µM (inactive); with `COc1ccc(-n2c(=O)c(CCc3ccccc3)nc3cnc(OC)nc32)cc1`, > 20 µM (inactive).
On to `O=C(Nc1cccc(F)c1)N1CCCC2(CCN(C(=O)c3cc(C(F)(F)F)cc(C(F)(F)F)c3)CC2)C1`, for which the Potency is > 20 µM (inactive).
The same measure for `N#Cc1cccc(-c2ccc3ncnc(NCCN4CCOCC4)c3c2)c1`: > 20 µM (inactive); for `O=C(c1cccc(F)c1)N1CCC2(CCCN(c3ccccn3)C2)CC1`: > 20 µM (inactive).
Take `COc1ccccc1CNc1ncncc1-c1ccccc1C`: the Potency is > 20 µM (inactive).
With `COc1ccc(-c2nc3cnc(OC)nc3n(C3CC3)c2=O)cc1` the figure was > 20 µM (inactive); with `COc1ccc2[nH]cc(CCNc3cc(-c4ccoc4)ncn3)c2c1`, > 20 µM (inactive); with `COc1ccccc1-c1cc(N(C)Cc2ccco2)ncn1`, > 20 µM (inactive).
With `COc1cccc(Cn2c(=O)c(-c3cccc(Cl)c3)nc3cncnc32)c1` the figure was > 20 µM (inactive); with `O=c1c(-c2ccc(Cl)cc2)nc2cnc(Nc3ccccc3)nc2n1C1CC1`, > 20 µM (inactive); with `O=C(c1csnn1)N1CCC[C@@]2(CCN(C(c3ccccc3)c3ccccc3)C2)C1`, > 20 µM (inactive).
The same measure for `COc1ccc(CNc2ncncc2-c2ccc(C(=O)N(C)C)cc2)c(OC)c1`: > 20 µM (inactive).
Turning to `COc1ccc(C(=O)N2CCC[C@@]3(CCN(Cc4ccccc4OC)C3)C2)cc1`, the Potency is > 20 µM (inactive).
As to `CCNc1ncc2nc(C)c(=O)n(CCC#N)c2n1`, the Potency is > 20 µM (inactive).
